This is an account of results in PubChem BioAssay AID618 (Sanford-Burnham Center for Chemical Genomics, 2007).

Screen size: about 87,000 compounds; about 540 (0.62%) were called active. This is one part of a sample in which actives are shown more often than they occur. How the calls were made is not given here. Results with a measured potency or affinity are listed apart.

A short description of this experiment: MT1-MMP gene expression reporter suppression – cell-based, luciferase reporter, luminescence (AID 618).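 Further: actives suppress MT1-MMP promoter-driven transcription so potencies describe inhibitors.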 The settings on record: MT1-MMP promoter luciferase reporter cells.
On to `CCOC(=O)N1CCN(C(=O)CN(C2CCCCC2)S(=O)(=O)c2ccc(Cl)cc2)CC1`, for which the result was inactive. With `Cc1cccc(NC(=O)CSCc2c(C)noc2C)c1C` the entry was “inactive”.

On to `O=C(Cn1nc(-c2ccc(Cl)cc2)c2ccccc2c1=O)NCC1CCCO1` (centres undefined), for which the compound was called inactive. Next, `COc1ccc(OC)c(NC(=O)C2CCCN2C(=O)OCc2ccccc2)c1` (centres undefined): “inactive”; `Cc1cc(NC(=O)c2ccccc2)sc1C`: “inactive”; `Cn1c(=O)cc(SCC(=O)NCC2CCCO2)c2ccccc21` (centres undefined): “inactive”.

In the case of `CC1CC(C)CN(c2oc(-c3ccco3)nc2C#N)C1` (centres undefined), the call was inactive. Regarding `c1ccc(-c2noc(-c3ccc4c(c3)OCO4)n2)nc1`, the result was active. With `Nc1cccc(-c2nc3ccc(N)cc3s2)c1` the entry was “active”. Next, `c1ccc2oc(-c3ccc4nc[nH]c4c3)nc2c1`: “inactive”; `COC(=O)[C@@H]1C[C@@H]2CC[C@@H](O)C[C@@H]2N1Cc1ccc(Cl)cc1`: “inactive”. Regarding `O=C(O)CSc1nnc(-c2ccc3c(c2)OCO3)o1`, the compound was called inactive. Next, `Cc1cc2c(c(=O)n1C1CC1)C(c1cccc(Cl)c1)C(C#N)=C(N)O2` (centres undefined): “inactive”. Next, `Cc1ccc(C)c(C(=O)CSc2nnnn2C(C)C)c1`: “inactive”. Next, `CCOC(=O)c1[nH]c2ccc(F)cc2c1NC(=O)C1=COCCO1`: “inactive”.

Regarding `CC(=O)Nc1ccc(OCC(=O)c2ccc(C)cc2C)cc1`, the compound was classed as inactive. With `COC(=O)c1ccc(Oc2cc(C)nc(-n3nc(C)cc3C)n2)cc1` the entry was “active”. With `Cc1cc(C(=O)CN2C(=O)C3CC=CCC3C2=O)c(C)n1-c1ccccc1` (centres undefined) the entry was “inactive”.

On to `Cn1c(SCc2cnc(-c3ccccc3)s2)nnc1C1COc2ccccc2O1` (centres undefined), for which the compound was classed as inactive. With `CN(C)c1nc(SCc2ccccc2)nc(N2CCOCC2)n1` the entry was “inactive”. With `Cc1cc(NC(=O)c2ccc3c(c2)OCCO3)no1` the entry was “active”; with `COc1ccc(CN2CC(C(=O)NCc3cccc(OC)c3)CC2=O)cc1` (centres undefined), “inactive”; with `COc1ccc(NC(=O)c2cnc3sccn3c2=O)cc1`, “inactive”.

On to `CCOC(=O)C1CCCCN1C(=O)CCc1c(C)nc2ncnn2c1C` (centres undefined), for which the compound was classed as inactive. Regarding `O=C(NCCCn1ccnc1)c1noc2c1CCc1ccccc1-2`, the call was inactive. Next, `COc1ccc(C(=O)Nn2c(SCC(=O)c3ccc(Cl)cc3)nc3ccccc3c2=O)cc1`: “inactive”; `O=C(NC(NC1CCS(=O)(=O)C1)C(=O)c1ccccc1)c1ccc(Cl)cc1` (centres undefined): “inactive”; `CCN(CC)c1ccc2cc(C(=O)Nc3ccc(-n4cnnn4)c(OC)c3)c(=O)oc2c1`: “inactive”. With `O=C(NCCc1ccccc1)C1CC(c2ccccc2O)=NO1` (centres undefined) the entry was “inactive”. Regarding `O=C(c1ccc(S(=O)(=O)Nc2ccccc2)cc1)N1CCOCC1`, the call was inactive. With `COc1ccc(-n2nnnc2SCC(=O)NCCc2ccc(OC)c(OC)c2)cc1` the entry was “inactive”. Next, `CCOC(=O)c1[nH]c(C)c(C(=O)NCCCOC(C)C)c1C`: “inactive”. Next, `Cc1cccc(NC(=O)c2cc3n(n2)C(C(F)(F)F)CC(c2ccc4c(c2)OCO4)N3)c1` (centres undefined): “inactive”; `CC(C)(C)c1ccc(S(=O)(=O)NCc2ccc(C(=O)N3CCCC3)cc2)cc1`: “inactive”.
